In ChEMBL document CHEMBL3433997, “St. Jude Leishmania screening dataset” (2016) one finds inhibition data, which are given here for 40 compounds.

Solute carrier family 2, facilitated glucose transporter member 1 (Homo sapiens), sequence (P11166 whole entry): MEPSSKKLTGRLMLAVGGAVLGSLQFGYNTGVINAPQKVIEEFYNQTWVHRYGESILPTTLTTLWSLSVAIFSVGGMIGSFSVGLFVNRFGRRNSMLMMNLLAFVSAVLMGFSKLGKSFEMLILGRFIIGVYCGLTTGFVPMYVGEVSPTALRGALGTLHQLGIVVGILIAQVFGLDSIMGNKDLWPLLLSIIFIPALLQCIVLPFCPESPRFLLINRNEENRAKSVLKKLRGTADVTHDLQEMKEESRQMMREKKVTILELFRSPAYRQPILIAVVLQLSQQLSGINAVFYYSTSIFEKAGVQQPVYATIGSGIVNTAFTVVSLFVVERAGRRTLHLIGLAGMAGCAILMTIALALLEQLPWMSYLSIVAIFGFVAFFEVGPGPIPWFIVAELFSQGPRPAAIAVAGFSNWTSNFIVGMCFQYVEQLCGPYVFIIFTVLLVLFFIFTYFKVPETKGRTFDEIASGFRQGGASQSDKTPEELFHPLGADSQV

The first test concerns the target Solute carrier family 2, facilitated glucose transporter member 1 (Homo sapiens) (UniProt P11166). As to the kind of experiment: ST_JUDE_LEISH: Cytotoxicity at 2uM final concentration against transgenic Leishmania Mexicana promastigotes LmGLUT1 that are glucose transport deficient and complemented with the human glucose transporter GLUT1. Activity is measured by DNA content using SYBR green in vitro. In kind it is functional.
Usually inhibition stands for the relative decrease from the control value, in per cent. As for `CN(c1ccc(NC(=O)Nc2cc(C(F)(F)F)ccc2F)cc1)c1ccnc(NCCN2CCOCC2)n1`, the inhibition came to 7.88%.

With `c1ccc(Oc2ccc(Nc3ccnc4cc(-c5ccc(CNCCN6CCOCC6)o5)ccc34)cc2)cc1`, the inhibition came to 2.2%.

On to `Cc1[nH]c(C)c(-c2ccc(-c3ccc(F)cc3)nc2)c(=O)c1Br`, for which the inhibition stood at 0.98%.

In the case of `COC(=O)c1cccc(CNCc2cccc(-c3cccc(-c4nc5cc(C(F)(F)F)ccc5[nH]4)c3)c2)c1`, the inhibition was -1.41%.

Regarding `N=C(N)c1ccc(NCc2cccc(C(=O)O)c2)cc1`, the inhibition was 1.02%.

With `COc1cc(NC(=O)c2cc([N+](=O)[O-])ccc2NC(=O)CNC2CCCC(C)C2C)cc(OC)c1` (stereo not given), the inhibition is 12%.

On to `O=C(/C=C/c1ccc(Cl)c(Cl)c1)NCCCCCN1CCC(c2c[nH]c3c(-c4ccccc4)cccc23)CC1`, for which the inhibition came to 0.48%.

For `CN1CCN(CCCCCNc2c3ccccc3nc3ccccc23)CC1`, the inhibition was found to be 28%.

Turning to `Cn1c(=O)c2nc(-c3ccc(Cl)cc3)nnc2n(CCCC#N)c1=O`, the inhibition was 7.35%.

In the case of `CC(=O)c1c(Cc2ccccc2Cl)c[nH]c1C`, the inhibition was 4.46%.

Consider `CCOC(=O)c1c[nH]c2c(ccc3ccccc32)c1=O`, for which the inhibition is -1.23%.

Take `O=C(Nc1ccc(Cl)c(Cl)c1)N(Cc1ccccc1Br)C1CCNCC1`: the inhibition was 0.5%.

On to `CN(C)Cc1ccc(-c2ccc3c(Nc4ccc(Oc5ccccc5)cc4)ccnc3c2)o1`, for which the inhibition amounted to 0.83%.

Consider `CC(C)CCN1CCC(Oc2ccc(NC(=O)c3ccc(F)cc3)cc2Cl)CC1`, for which the inhibition was -2.57%.

In the case of `CC(=O)Nc1ccc(CCNC(C)Cc2ccc(C(=O)Nc3ccc(CC(C)NCCc4cccc(Cl)c4)cc3)cc2)cc1` (stereo not given), the inhibition was 2.17%.

As to `COc1cc(NC(=O)N2CCc3ccc(OCCC4CCCN4C)cc32)cc(C(F)(F)F)c1` (stereo not given), the inhibition is -0.5%.

Take `O=C(Nc1cccc(-c2ccc(-c3nc4ccccc4[nH]3)cc2)c1)c1cccnc1`: the inhibition was found to be 6.47%.

`N#Cc1ccc2c(c1)CCN(CCC1CCC(NC(=O)/C=C/c3ccc4ccccc4c3)CC1)CC2` (stereo not given): the inhibition is -0.35%.

On to `COc1cc(C(=O)Nc2ccc(-c3nc4ccccc4[nH]3)cc2)cc(OC)c1OC`, for which the inhibition amounted to 2.49%.

On to `O=C(Nc1ccc(OC2CCN(Cc3ccccc3)C2)c(Cl)c1)c1ccc(F)cc1` (stereo not given), for which the inhibition was -5.06%.

Regarding `N#Cc1cccc(NC(=O)Nc2cccc(-c3ccc(-c4nc5cc(C(F)(F)F)ccc5[nH]4)cc3)c2)c1`, the inhibition worked out at 2.29%.

On to `Cc1cc2c(/C=C/C(=O)NC3CCC(CCN4CCc5ccc(C#N)cc5CC4)CC3)cccc2[nH]1` (stereo not given), for which the inhibition is 4%.

As to `CN1CCN(CCCN(Cc2cccc(-c3cccc(CNC4CCCC4)c3)c2)C(=O)CCC2CCCC2)CC1`, the inhibition was -0.12%.

Turning to `O=C(Nc1cccc(CN2CCN(C(=O)c3ccccc3)CC2)c1)c1ccco1`, the inhibition amounted to 3.67%.

In the case of `O=C(/C=C/c1cccc(C(F)(F)F)c1)NCCCCCN1CCN(C(=O)Nc2ccc(Cl)c(Cl)c2)CC1`, the inhibition came out at 2.21%.

As for `c1ccn2c(Sc3ncnc4sccc34)ncc2c1`, the inhibition is -0.89%.

Turning to `COC(=O)Cc1ccc(N)c2ccccc12`, the inhibition was -0.85%.

As for `COc1nc(Nc2cccc(C)c2)nc(OC)n1`, the inhibition was -0.24%.

Consider `O=C(NC(=S)Nc1cc(C(F)(F)F)cc(C(F)(F)F)c1)c1ccc(Cl)cc1`, for which the inhibition amounted to 0.72%.

As to `Cc1[nH]c(C)c(-c2ccc(C#Cc3ccc(F)cc3F)cc2)c(=O)c1Br`, the inhibition was -0.29%.

For `Cc1cccc2nc(-c3ccc(-c4ccc(NC(=O)NCc5cccc(F)c5)cc4)s3)[nH]c12`, the inhibition is 7.99%.

`CN(C)CCNc1ncnc2c1[nH]c1ccc(Cl)cc12`: the inhibition came out at 3.7%.

With `Oc1ccc2ccccc2c1CNC1CCCCCC1`, the inhibition worked out at 0.85%.

Turning to `CCN1CCCC(Nc2ccnc3cc4ccccc4cc23)C1` (stereo not given), the inhibition worked out at 4.12%.

For `c1ccc(CNc2nc(NCCN3CCCCC3)nc3ccccc23)cc1`, the inhibition was 10.2%.

Take `Cc1cc(C)cc(OCC(O)CN(Cc2cc(Cl)cc(Cl)c2)C(=O)Nc2ccccc2Cl)c1` (stereo not given): the inhibition came out at 2.01%.

Take `COc1cccc2cc(C(=O)N[C@@H](CC(C)C)C(=O)N[C@H](/C=N/N3C(=O)CN(Cc4ccccc4)C3=O)CCc3ccccc3)oc12`: the inhibition worked out at 7.07%.

Turning to `COc1ccc(CNC2Cc3ccccc3C2)cc1-c1ccc(S(=O)(=O)NCc2ccccc2)s1`, the inhibition came out at 6.85%.

For `Cc1ccc(-c2cc3nc4c(c(NCCCn5ccnc5)n3n2)CCC4)cc1`, the inhibition was 2.77%.

For `CCCCCCn1c(Sc2ccc(C#N)c([N+](=O)[O-])c2)nnc1-c1ccc(OC)cc1`, the inhibition was 5.67%.

The next test addresses Hexose transporter 1 (Plasmodium falciparum) (UniProt O97467). As to the kind of experiment: ST_JUDE_LEISH: Cytotoxicity at 2uM final concentration against transgenic Leishmania Mexicana promastigotes LmPfHT that are glucose transport deficient and complemented with the Plasmodium falciparum hexose transporter. Activity is measured by DNA content using SYBR green in vitro. In kind it is functional.
For `CN(c1ccc(NC(=O)Nc2cc(C(F)(F)F)ccc2F)cc1)c1ccnc(NCCN2CCOCC2)n1`, the inhibition came to 18.5%.

`c1ccc(Oc2ccc(Nc3ccnc4cc(-c5ccc(CNCCN6CCOCC6)o5)ccc34)cc2)cc1`: the inhibition is 2.86%.

Take `Cc1[nH]c(C)c(-c2ccc(-c3ccc(F)cc3)nc2)c(=O)c1Br`: the inhibition was found to be 1.82%.

Take `COC(=O)c1cccc(CNCc2cccc(-c3cccc(-c4nc5cc(C(F)(F)F)ccc5[nH]4)c3)c2)c1`: the inhibition is -2.35%.

In the case of `N=C(N)c1ccc(NCc2cccc(C(=O)O)c2)cc1`, the inhibition was 1.06%.

As to `COc1cc(NC(=O)c2cc([N+](=O)[O-])ccc2NC(=O)CNC2CCCC(C)C2C)cc(OC)c1` (stereo not given), the inhibition came to 4.27%.

With `O=C(/C=C/c1ccc(Cl)c(Cl)c1)NCCCCCN1CCC(c2c[nH]c3c(-c4ccccc4)cccc23)CC1`, the inhibition turned out to be 4.3%.

For the compound `CN1CCN(CCCCCNc2c3ccccc3nc3ccccc23)CC1`, the inhibition was 21.1%.

As to `Cn1c(=O)c2nc(-c3ccc(Cl)cc3)nnc2n(CCCC#N)c1=O`, the inhibition is 7.41%.

For the compound `CC(=O)c1c(Cc2ccccc2Cl)c[nH]c1C`, the inhibition was 3.16%.

For the compound `CCOC(=O)c1c[nH]c2c(ccc3ccccc32)c1=O`, the inhibition was 6.87%.

As to `O=C(Nc1ccc(Cl)c(Cl)c1)N(Cc1ccccc1Br)C1CCNCC1`, the inhibition worked out at 3.45%.

As for `CN(C)Cc1ccc(-c2ccc3c(Nc4ccc(Oc5ccccc5)cc4)ccnc3c2)o1`, the inhibition amounted to 0.83%.

As to `CC(C)CCN1CCC(Oc2ccc(NC(=O)c3ccc(F)cc3)cc2Cl)CC1`, the inhibition was -4.4%.

Regarding `CC(=O)Nc1ccc(CCNC(C)Cc2ccc(C(=O)Nc3ccc(CC(C)NCCc4cccc(Cl)c4)cc3)cc2)cc1` (stereo not given), the inhibition is -1.77%.

As to `COc1cc(NC(=O)N2CCc3ccc(OCCC4CCCN4C)cc32)cc(C(F)(F)F)c1` (stereo not given), the inhibition turned out to be 0.15%.

On to `O=C(Nc1cccc(-c2ccc(-c3nc4ccccc4[nH]3)cc2)c1)c1cccnc1`, for which the inhibition came out at 0.4%.

Consider `N#Cc1ccc2c(c1)CCN(CCC1CCC(NC(=O)/C=C/c3ccc4ccccc4c3)CC1)CC2` (stereo not given), for which the inhibition is -1.71%.

For `COc1cc(C(=O)Nc2ccc(-c3nc4ccccc4[nH]3)cc2)cc(OC)c1OC`, the inhibition was determined as 2.26%.

Regarding `O=C(Nc1ccc(OC2CCN(Cc3ccccc3)C2)c(Cl)c1)c1ccc(F)cc1` (stereo not given), the inhibition was found to be 1.99%.

Take `N#Cc1cccc(NC(=O)Nc2cccc(-c3ccc(-c4nc5cc(C(F)(F)F)ccc5[nH]4)cc3)c2)c1`: the inhibition was found to be 2.13%.

As to `Cc1cc2c(/C=C/C(=O)NC3CCC(CCN4CCc5ccc(C#N)cc5CC4)CC3)cccc2[nH]1` (stereo not given), the inhibition was 4.14%.

As to `CN1CCN(CCCN(Cc2cccc(-c3cccc(CNC4CCCC4)c3)c2)C(=O)CCC2CCCC2)CC1`, the inhibition was -0.45%.

With `O=C(Nc1cccc(CN2CCN(C(=O)c3ccccc3)CC2)c1)c1ccco1`, the inhibition was 3.78%.

Take `O=C(/C=C/c1cccc(C(F)(F)F)c1)NCCCCCN1CCN(C(=O)Nc2ccc(Cl)c(Cl)c2)CC1`: the inhibition was 2.33%.

Turning to `c1ccn2c(Sc3ncnc4sccc34)ncc2c1`, the inhibition was -1.87%.

In the case of `COC(=O)Cc1ccc(N)c2ccccc12`, the inhibition is -0.46%.

Take `COc1nc(Nc2cccc(C)c2)nc(OC)n1`: the inhibition worked out at 0.66%.

For `O=C(NC(=S)Nc1cc(C(F)(F)F)cc(C(F)(F)F)c1)c1ccc(Cl)cc1`, the inhibition is -0.34%.

For `Cc1[nH]c(C)c(-c2ccc(C#Cc3ccc(F)cc3F)cc2)c(=O)c1Br`, the inhibition amounted to 1.21%.

As to `Cc1cccc2nc(-c3ccc(-c4ccc(NC(=O)NCc5cccc(F)c5)cc4)s3)[nH]c12`, the inhibition worked out at 9.74%.

`CN(C)CCNc1ncnc2c1[nH]c1ccc(Cl)cc12`: the inhibition is 3.91%.

With `Oc1ccc2ccccc2c1CNC1CCCCCC1`, the inhibition turned out to be 1.51%.

Take `CCN1CCCC(Nc2ccnc3cc4ccccc4cc23)C1` (stereo not given): the inhibition came to 4.34%.

Consider `c1ccc(CNc2nc(NCCN3CCCCC3)nc3ccccc23)cc1`, for which the inhibition was determined as 11.1%.

Regarding `Cc1cc(C)cc(OCC(O)CN(Cc2cc(Cl)cc(Cl)c2)C(=O)Nc2ccccc2Cl)c1` (stereo not given), the inhibition came to 1.42%.

In the case of `COc1cccc2cc(C(=O)N[C@@H](CC(C)C)C(=O)N[C@H](/C=N/N3C(=O)CN(Cc4ccccc4)C3=O)CCc3ccccc3)oc12`, the inhibition was found to be 8.34%.

Turning to `COc1ccc(CNC2Cc3ccccc3C2)cc1-c1ccc(S(=O)(=O)NCc2ccccc2)s1`, the inhibition came out at 4.6%.

Regarding `Cc1ccc(-c2cc3nc4c(c(NCCCn5ccnc5)n3n2)CCC4)cc1`, the inhibition worked out at 1.6%.

As for `CCCCCCn1c(Sc2ccc(C#N)c([N+](=O)[O-])c2)nnc1-c1ccc(OC)cc1`, the inhibition was 5.13%.
